Bioassay records (PubChem BioAssay)
ELG1 repair inh: ELG1-dependent DNA repair inhibition; HEK293T ELG1-luciferase reporter, luminescence, 16 h; DNA damage induced by 5-fluorouridine; Potency, µM (titrated, usually from 46.1 µM), inactives show at the top dose activity change, negative = inhibition, usual class: inhibitors; 2.3% of 330,000 active; AID 504467; further: on the % scale 0 is the no-effect control and ±100 the full control effect; nearly all actives have a fitted effect of over 55% in size
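Overnight (16 hr) co-exposure of 2,000 cells/well to 5-fluorouridine and compound at 37 °C preceded detection. Luciferase was quantified via ONE-Glo luminescence; loss of signal denotes inhibition.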
ELG1 genotox: induces genotoxicity in HEK293T cells with luciferase-tagged ELG1; HEK293T ELG1-luciferase reporter, luminescence, 16 h; Potency, µM (series often up to 46 µM), inactives show at the highest dose activity change, positive = activation, usual class: activators; 1.3% of 330,000 active; AID 504466; further: % of control where 0% means no effect; nearly all actives have a fitted effect of over 60% in size
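Screening used a luciferase reporter fused to human ELG1 in HEK293T cells. Luminescence was read on a CCD plate imager after 16 hr exposure and 30 min ONE-Glo incubation.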
NPC1 promoter act: NPC1 promoter activation | Potency, µM (doses to about 9.22 µM), inactives show top-dose activation, actives largely listed as activators | Huh7 NPC1 promoter luciferase reporter, 24 h | 2.4% of 320,000 active; further: % of control where 0% means no effect; nearly all actives have a fitted effect of over 60% in size
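Cells: Huh7 expressing luciferase under the NPC1 promoter, 1500/well. Seeded 2 h, compound added, incubated 24 h at 37 °C. Luciferase reagent, 10 min ambient, then luminescence.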
FLuc modulator: counter-screen for miR-21 project: firefly luciferase inhibitors or activators; P08659; 6.9% of 360,000 active; purified FLuc, Km substrates, luminescence inhibition; Potency, µM (series often up to 57.5 µM), without a hit: at the top dose activity change, negative = inhibition, most hits filed as inhibitors;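 further: plate controls were vehicle for no effect and reference inhibitor for full effect; nearly all actives have a fitted effect of over 55% in size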
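Purified P. pyralis luciferase, 10 nM final, with Km-level 10 uM D-luciferin and 10 uM ATP in 50 mM Tris acetate pH 7.5, 10 mM Mg acetate, 0.01% Tween-20, 0.05% BSA; 6-point qHTS titration about 60 µM downward; luminescence read.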
Rab9 promoter act: activators of Rab9 promoter | Huh7 Rab9 promoter-luciferase reporter, luminescence, 24 h | Potency, µM (top dose mostly 9.22 µM), for inactives: at the top dose activation, negative = inhibition, hits mostly activators | 2.8% of 320,000 active; further: % of control where 0% means no effect; nearly all actives have a fitted effect of over 60% in size
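Steps: seed 1500 Huh7 Rab9-luc cells per well, rest 2 h at 37 °C; add compound in DMSO; incubate 24 h; add luciferase reagent, 10 min ambient; read luminescence.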
SMN2 splice up: increases expression of the SMN2 splice variant. HEK293 SMN2-luciferase splicing reporter, luminescence, 30-36 h. Potency, µM (series often up to 46.1 µM), for the others: at the highest dose activity change, positive = activation, actives largely listed as activators. 2.8% of 210,000 active; further: % of control where 0% means no effect; nearly all actives have a fitted effect of over 55% in size
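qHTS luciferase splicing reporter: luminescence rises when SMN2 exon 7 is included in transfected HEK293 cells. Compound exposure lasted 30-36 h at 37C, with 4.5 mM final sodium butyrate as control, followed by a ONE-Glo read.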
* hit, by the source's call; ? = inconclusive; . = no result given; [ ] = dose if it differs, or a comment. In the library only some 9.3% were active in any assay of this set; here they are far more common. The call rests on the fitted dose curve; in most records, active means well fitted curve in the direction sought with a large enough effect; inconclusive means small, poorly fitted or top-dose-only effect, or another doubt; inactive means no such curve, though single readings can be large; an effect the other way counts as inactive or inconclusive. Potency means the concentration at half of the fitted maximal effect.

SMILES	ELG1 repair inh	ELG1 genotox	NPC1 promoter act	FLuc modulator	Rab9 promoter act	SMN2 splice up
COc1cccc(OCc2cc(C(=O)N(C)Cc3nc(C)cs3)no2)c1	?	12µM*	3.2µM*	12µM*	2.2µM*	.
O=C(CN1C(=O)NC2(CCOc3ccccc32)C1=O)c1ccc(F)cc1 (configuration not stated)	9%	2%	-1%	-11%	-2%	.
c1ccc2c3n(nc2c1)CCCO3	16%	4%	0%	3%	-1%	.
COc1ccc2c(c1)c(CC(=O)Nc1ccc(C(C)=O)cc1)c(C)n2C(=O)c1ccc(Cl)cc1	12µM*	0%	-3%	-18%	0%	21%
Cc1ccc(-c2csc(NC(=O)COC(=O)c3cccc(S(=O)(=O)N4CCOCC4)c3)n2)cc1	?	?	3.2µM*	11µM*	2.5µM*	.
CN1CCN(C(=O)c2ccc(-c3cccs3)s2)CC1	?	?	1.8µM*	11µM*	2.2µM*	.
C[C@H](CO)N1C[C@H](C)[C@@H](CN(C)S(C)(=O)=O)Oc2ccc(NS(=O)(=O)c3cn(C)cn3)cc2C1=O	12%	1%	.	.	.	.
Cc1cccn2c(=O)c(C=O)c(Nc3ccccc3)nc12	9%	-1%	?	-2%	2%	.
O=C(CSCc1cccc(F)c1)N1CCN(c2ccccc2)CC1	?	13µM*	3.2µM*	13µM*	?	13µM*
Cc1ccc2nc(SCC(=O)N3CCCC3)[nH]c2c1	?	3.7µM*	2µM*	6.7µM*	1.4µM*	11µM*
COc1ccc(CCC(=O)Nc2ccc(Cl)c(S(=O)(=O)N3CCCC3)c2)cc1	4.6µM*	1%	-22%	-8%	-31%	.
Cc1ccc(-n2ncc3c(NCCO)ncnc32)cc1Cl	.	.	.	6µM*	.	.
CC1=C(C(=O)Nc2ccc(C)cc2C)C(c2cccn2C)n2ncnc2N1 (configuration not stated)	.	.	.	-3%	.	.
O=C(Nc1cccc(NC(=O)c2ccc([N+](=O)[O-])o2)c1)c1ccco1	12µM*	-18%	-7%	-19%	-14%	.
CCOC(=O)CN(C(=O)CSc1nnc(COc2ccc(OC)cc2)n1CC)c1ccccc1	-1%	-4%	-3%	-2%	8%	.
O=C(NC12CC3CC(CC(C3)C1)C2)c1ccc(-c2cccc(Cl)c2)o1	?	?	2.8µM*	2.4µM*	0.89µM*	-33%
COc1ccc(-n2c(-c3ccc(Cl)cc3)c[n+]3c2CCc2ccccc2-3)cc1	2.3µM*	-13%	-19%	-2%	-13%	-86%
Cc1noc(/C=C/Nc2ccc(F)cc2F)c1[N+](=O)[O-]	?	16µM*	?	2.1µM*	1.4µM*	4µM*
O=c1[nH]cccc1-c1nc2ccccc2[nH]1	?	?	?	?	29%	.
CCOC(=O)/C(C#N)=C/c1c[nH]c2ccccc12	?	8%	-3%	19µM*	25%	11%
COc1ccc(/C=C/c2cc(C(=O)O)c3ccccc3n2)cc1	?	-15%	?	0.067µM*	?	.
COC(=O)[C@]1(Cc2ccccc2)N[C@H](CN(C)S(=O)(=O)c2ccc(C(C)(C)C)cc2)[C@@H]2C(=O)N(C)C(=O)[C@@H]21	-11%	0%	.	.	.	.
COc1ccc(CS(=O)(=O)/C(Cl)=C(/Cl)C(=O)Nc2ccc(OC)nc2)cc1	?	?	-30%	1%	-29%	25%
N#CCSc1nc2cc(C(=O)N3CCCC3)ccc2c(=O)n1Cc1ccccc1	?	-6%	-3%	4%	4%	19%
CCC(=O)Nc1ccc(-c2nc3ccccc3c(=O)o2)cc1	1%	-11%	-1%	1.3µM*	4%	-5%
